# Compounds with a hit are over-represented: about 19% of the library has one in this group of screens.
# DT40 TDP1 no CPT: qHTS for Inhibitors of human tyrosyl-DNA phosphodiesterase 1 (TDP1): qHTS in cells in absence of CPT | DT40 Tdp1-/- hTDP1 cells, no CPT, ATP luminescence, 48 h | Potency, µM (highest dose often 46.2 µM), for inactives: at the top dose activity change, negative = growth inhibition, usual class: inhibitors | AID 686978, 2013 | actives 15% (n = 420,000); further: potency means the concentration at half of the fitted maximal effect; on the % scale 0 is the no-effect control and ±100 the full control effect; nearly all actives have a fitted effect of over 55% in size
#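 Growth of hTDP1-complemented DT40 Tdp1-knockout cells is measured by ATP luminescence after at least 48 hr compound exposure at 37 °C, with DMSO substituting for the 20 nM CPT used in the parallel screen.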
# Chronic BCR inh: chronic active BCR signaling inhibition | actives 0.05% (n = 340,000) | Potency, µM (highest dose often 46.1 µM), for the others: top-dose activity change, negative = inhibition, most hits filed as inhibitors | ABC-DLBCL IkBa-CBG/CBR reporter, luminescence ratio, 4 h; active means well fitted inhibition curve with a large enough effect in the signal ratio, with a control signal flat, not every such curve was filed as active; inconclusive means small, poorly fitted or top-dose-only effect, or effect the other way, or a change in a side signal; the % refers to the signal ratio;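 further: potency means the concentration at half of the fitted maximal effect; plate controls were basal doxycycline-induced cells for no effect and cells given 10 µM MG132 for full effect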
#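 Concentration-response series (up to 46 uM) were applied to TMD8 dual-reporter cells for 4 h at 37C with doxycycline. Green/red ratio, after filter-overlap correction, defined %Activity; red signal alone was normalised to basal cells and zero luminescence.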
# MCF10A rerep: inducers of DNA re-replication in MCF 10A breast cells; actives 2.9% (n = 350,000); Potency, µM (highest dose often 46.1 µM), for inactives: top-dose activity, positive = re-replication, actives largely listed as activators; MCF 10A DNA re-replication, Hoechst nuclear intensity, 48 h; AID 624296; further: potency means the concentration at half of the fitted maximal effect; % of control where 0% means no effect; nearly all actives have a fitted effect of over 50% in size
# SW480 rerep: inducers of DNA re-replication in SW480 colon cancer cells; SW480 DNA re-replication, Hoechst DNA content imaging, 48 h; Potency, µM (titrated, usually from 46.1 µM), for the others: at the top dose re-replication activation, most hits filed as activators; actives 1.8% (n = 340,000); AID 624297; further: potency means the concentration at half of the fitted maximal effect; % of control where 0% means no effect; nearly all actives have a fitted effect of over 55% in size
#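 Cells (250 per well) received 23 nL compound or DMSO by pin tool and were kept 48 hr at 37 C, 5% CO2. Nuclei were then stained with Hoechst for 40 min and scanned for DNA content.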
# IL1B secr inh: inhibitors of inflammasome signaling (IL-1 beta secretion) | activity change, % at 57.5 µM | AID 743279 | actives 4.7% (n = 360,000) | THP-1 LPS/ATP IL-1B secretion, AlphaLISA, 16 h; active compounds read low; in the data active means activity change below about -50%; inconclusive means mostly about -30% to -49%; further: on the % scale 0 is the no-effect control and ±100 the full control effect
#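 Secreted IL-1B measured by AlphaLISA bead assay after 16 h compound exposure of THP-1 cells; compounds (final up to 57.5 uM) added 1 h before LPS (250 ng/mL) and ATP (1.25 mM) stimulation; lower signal means less secretion.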
# DT40 TDP1 CPT: DT40-hTDP1 cell growth loss with CPT. chicken DT40 Tdp1-/-;hTDP1 cells + 20 nM CPT, ATP luminescence, 48 h. Potency, µM (titrated, usually from 46.2 µM), without a hit: at the highest dose activity change, negative = growth inhibition, usual class: inhibitors. actives 12% (n = 420,000); further: potency means the concentration at half of the fitted maximal effect; on the % scale 0 is the no-effect control and ±100 the full control effect; nearly all actives have a fitted effect of over 55% in size
#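 Chicken DT40 Tdp1-/- cells complemented with human TDP1, 400 cells/well, exposed to compounds plus 20 nM camptothecin for at least 48 h at 37 C; viability read as ATP content by CellTiter-Glo luminescence.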
# * marks the source's active call; other numbers are inactive results; ? = inconclusive; . = no result given; [ ] = another dose, or the depositor's remark. Unless noted, the call rests on the fitted dose curve; in most records, active means well fitted curve in the direction sought with a large enough effect; inconclusive means small, poorly fitted or top-dose-only effect, or another doubt; inactive means no such curve, though single readings can be large; an effect the other way counts as inactive or inconclusive.
SMILES,DT40 TDP1 no CPT,Chronic BCR inh,MCF10A rerep,SW480 rerep,IL1B secr inh,DT40 TDP1 CPT
O=C(Nc1nc2ccccc2[nH]1)c1cccc(Cl)c1,?,?,-4.1%,-2.6%,-2.6,?
c1ccc(-c2nnc(-c3ccccn3)nn2)nc1,?,.,12.5%,?,3.3,14.6µM*
CC(=O)N(CC(O)CO)c1c(I)c(C(=O)NCCO)c(I)c(C(=O)NCC(O)CO)c1I (configuration not stated),4.4%,.,.,.,.,-6.7%
CS(=O)(=O)c1ccc(Sc2nc3ccccc3[nH]2)c([N+](=O)[O-])c1,?,?,-186.1%[0.0737 µM],28.5%,?,?
O=S(=O)(NCc1ccccc1Cl)c1ccc(N2CCCCS2(=O)=O)cc1,20.6µM*,.,.,.,.,16.4µM*
COc1ccc(CNC(=O)c2cc(-c3ccc(Cl)cc3)n[nH]2)cc1,-8.1%,.,.,.,.,13.6%
O=C(c1cccn1-c1nnc(N2CCCC2)s1)N1CCN(c2ccccc2)CC1,-19.3%,.,.,.,.,?
Cc1ccc(C(c2nnnn2Cc2cccs2)N2CCN(Cc3ccc4c(c3)OCO4)CC2)cc1 (configuration not stated),9.2µM*,4.4%,-7.4%,?,-63.8*,7.31µM*
CC(=O)Nc1ccc(S(=O)(=O)NCc2nc(-c3cccc(C)c3)no2)cc1,-28.1%,-7.1%,?,?,7.5,-10.8%
COC(=O)/C=C1\SC(=NC(=O)c2ccc(-c3ccccc3)cc2)NC1=O,-24.6%,2.0%,?,-3.2%,-15.3,?
Cn1c(N2CCN(C(c3ccccc3)c3ccccc3)CC2)nc2c1c(=O)[nH]c(=O)n2C,18.4µM*,1.8%,7.2%,-6.2%,47.7,20.6µM*
CCC(CC)C(=O)Nc1ccc2nc(SCc3ccccc3)sc2c1,16.4µM*,.,.,.,.,16.4µM*
Cc1ccc(NC(=O)CSc2ncc3c(n2)-c2ccccc2N(C)S3(=O)=O)c(Cl)c1,0.651µM*,.,.,.,.,0.731µM*
O=C(NCc1ccc2c(c1)OCO2)C(=O)NCC1OCCCN1S(=O)(=O)c1ccccc1 (configuration not stated),-25.0%,.,.,.,-5.8,-3.1%
COc1ccc(C2c3c4c(n(C)c3CCN2C)CCN(C)C4c2ccc(OC)cc2)cc1 (configuration not stated),?,4.8%,29.4%,?,-54.7*,?
C=CCN(CC=C)S(=O)(=O)c1ccc(NC(=S)NC(=O)C2CC2)cc1,13µM*,-3.0%,16.5%,115.9%,7.0,23.1µM*
CN(C)S(=O)(=O)c1cccc(NC(=O)CNc2cccc(S(=O)(=O)N3CCCCC3)c2)c1,20.6µM*,.,.,.,12.7,?
COc1ccc(N2CC(C(=O)N[C@@H](C)C(=O)NCc3ccccc3OC)CC2=O)cc1 (some centres not stated),-1.8%,0.2%,0.8%,2.3%,-8.7,4.8%
Cn1c(/C=C/c2ccccc2)nc2ccccc2c1=O,?,4.8%,?,16.4%,-2.1,-76.2%
CC1(c2ccccc2)NC(=O)N(CC(=O)Nc2ccccc2N2CCCCC2)C1=O (configuration not stated),?,4.4%,-1.1%,-4.5%,1.0,?
COc1cccc(CCc2nnc(CCC(=O)NCCC3CCCCO3)o2)c1 (configuration not stated),19.4%,1.0%,0.7%,14.1%,1.1,10.9%
CN1CCc2c(sc3c2c(=O)n(-c2ccc(Cl)cc2)c2nncn32)C1,?,-17.1%,0.7%,-19.8%,-19.0,?
Cc1ccc(-n2nc3c(=O)n(CCCC(=O)NCc4ccccc4F)nc(C)c3c2C)cc1,?,1.6%,24.0%,8.6%,?,?
CCOC(=O)c1ccc(NC(=S)NNC(C)(C)C)cc1,5.8µM*,?,16.0%,?,0.0,5.8µM*
COC(=O)c1ccccc1NC(=O)c1cc(C)nc2c1c(C)nn2-c1ccc(C)cc1,-4.7%,.,.,.,.,-0.3%
SMILES,DT40 TDP1 no CPT,Chronic BCR inh,MCF10A rerep,SW480 rerep,IL1B secr inh,DT40 TDP1 CPT
COCC(CN1CCN(C2=NS(=O)(=O)c3ccccc32)CC1)OC(=O)c1ccc(OC)cc1 (configuration not stated),-3.4%,0.8%,?,-5.8%,19.4,-0.8%
Cc1ccc(S(=O)(=O)N(C)C)cc1NC(=S)NC(=O)C12CC3CC(CC(C3)C1)C2,8.2µM*,-5.3%,16.0%,-3.7%,41.9,9.2µM*
c1ccc(CNc2nc3ccccc3n2CCN2CCOCC2)nc1,-6.1%,0.8%,23.1µM*,?,12.5,-6.6%
O=C(NCc1ccccc1F)C(=O)NCC(c1ccco1)S(=O)(=O)c1cccs1 (configuration not stated),?,-0.4%,.,.,.,?
Cc1nn(-c2cc(N3CCNCC3)ccc2[N+](=O)[O-])c(=O)c2ccccc12,0.2%,3.2%,0.0%,-2.7%,-3.2,-10.1%
CCN(C[C@H]1N[C@@](C)(C(=O)OC)[C@H]2C(=O)N(C)C(=O)[C@@H]12)C(=O)COc1ccccc1,?,-0.2%,-21.6%,0.2%,1.2,?
COc1ccc(Cl)cc1C(=O)NNC(=O)c1nn(C)c(=O)c2ccccc12,16.4µM*,2.8%,15.8%,-7.5%,20.5,?
CCOC(=O)N1CCC(NC(=O)c2cnn(-c3cccc(F)c3)c2-n2cccc2)CC1,18.4µM*,.,.,.,.,?
Nc1n[nH]c(N)c1N=Nc1ccc(Cl)cc1Cl,13.5%,?,20.6%,?,-57.2*,1.2%
Cc1cc(C)c2nc(Cl)c(Cl)nc2c1,0.2%,6.5%,-1.3%,1.8%,3.2,-23.0%
CC(C)Cn1c(=O)c(CCC(=O)Nc2ccc(N3CCOCC3)cc2)nc2cc(Cl)ccc21,-12.7%,?,-34.6%,-9.3%,-3.7,-21.4%
O=C(NCCc1ccccn1)c1c(-c2ccccc2)sc2ccccc12,16.4µM*,3.3%,17.5%,0.4%,-0.2,?
c1ccc(COc2cccc(-c3cc4nc(NCCc5ccncc5)ccn4n3)c2)cc1,13µM*,.,.,.,-59.8*,14.6µM*
CC(C)(C)OC(=O)C[C@@H]1C/C=C\C[C@@H](CC(=O)N(CCO)Cc2ccccc2)C(=O)NC[C@@H](c2ccccc2)OC1=O,?,-2.0%,-1.1%,-4.3%,-4.1,20.6µM*
CCN(CC)S(=O)(=O)c1ccc(C)c(NC(=S)Nc2cccc(S(=O)(=O)N3CCCCCC3)c2)c1,23.1µM*,?,14.3%,0.2%,?,?
Cc1nn(CC(=O)N(C)Cc2ccccc2)c(=O)c2cccn12,-2.3%,1.7%,18.6%,1.8%,9.0,-8.8%
CC(=O)Nc1ccc(NC(=O)C(C)Sc2n[nH]c(=O)n2Cc2ccccc2)cc1 (configuration not stated),-7.8%,2.3%,1.3%,1.7%,-2.5,-5.6%
CCn1c(N2CCN(C(=O)c3ccco3)CC2)nc2ccccc21,-2.9%,-3.1%,-10.1%,-7.9%,-0.9,1.3%
